Holding throughout (assay): DAPPL (digital affinity profiling via proximity ligation, sequencing); 10 mM Tris-HCl pH 7.5, 50 mM NaCl, 1 mM DTT, 4% glycerol, room temperature, 30 min; GST-TFs on glutathione beads, 16-mer random dsDNA library, 0.1% formaldehyde crosslink after washing; high values mean tight binding
Holding throughout (details): protein: recombinant; tags: N-terminal GST; dsDNA, one strand shown

The target of assay [1] is T1, FLI1 (Homo sapiens, UniProt Q01543 1-452).
T1 sequence: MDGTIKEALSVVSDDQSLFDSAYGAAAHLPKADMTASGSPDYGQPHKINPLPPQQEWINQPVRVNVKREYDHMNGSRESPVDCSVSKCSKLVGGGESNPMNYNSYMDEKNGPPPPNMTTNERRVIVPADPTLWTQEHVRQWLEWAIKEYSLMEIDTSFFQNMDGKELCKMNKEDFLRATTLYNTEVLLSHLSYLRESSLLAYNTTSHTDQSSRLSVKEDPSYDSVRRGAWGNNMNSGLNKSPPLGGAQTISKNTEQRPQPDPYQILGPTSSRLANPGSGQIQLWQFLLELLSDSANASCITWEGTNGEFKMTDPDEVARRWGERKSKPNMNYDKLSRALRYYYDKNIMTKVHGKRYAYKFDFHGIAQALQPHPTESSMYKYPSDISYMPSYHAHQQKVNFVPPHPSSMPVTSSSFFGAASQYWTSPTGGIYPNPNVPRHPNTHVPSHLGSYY
The gist of the method: (§1)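 The binding signal reported is, for every hexamer, its read frequency for a factor over its read frequency for the tag-only sample. Reads came from pools of yeast-expressed, GST-fused human transcription factors on glutathione beads, barcoded with DNA and mixed with that sample, which were incubated with 200 nmole of a random double-stranded 16-mer DNA library in Tris/NaCl/DTT/glycerol buffer at room temperature for 30 min. After washing, the pools were crosslinked with 0.1% formaldehyde, proximity-ligated with BsaI/T4 ligase for 1 h at 37 °C, PCR-amplified and sequenced on an Illumina NextSeq500.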

For assay [2], the target named is T2, ELK1 (Homo sapiens, UniProt P19419 1-428).
T2 sequence: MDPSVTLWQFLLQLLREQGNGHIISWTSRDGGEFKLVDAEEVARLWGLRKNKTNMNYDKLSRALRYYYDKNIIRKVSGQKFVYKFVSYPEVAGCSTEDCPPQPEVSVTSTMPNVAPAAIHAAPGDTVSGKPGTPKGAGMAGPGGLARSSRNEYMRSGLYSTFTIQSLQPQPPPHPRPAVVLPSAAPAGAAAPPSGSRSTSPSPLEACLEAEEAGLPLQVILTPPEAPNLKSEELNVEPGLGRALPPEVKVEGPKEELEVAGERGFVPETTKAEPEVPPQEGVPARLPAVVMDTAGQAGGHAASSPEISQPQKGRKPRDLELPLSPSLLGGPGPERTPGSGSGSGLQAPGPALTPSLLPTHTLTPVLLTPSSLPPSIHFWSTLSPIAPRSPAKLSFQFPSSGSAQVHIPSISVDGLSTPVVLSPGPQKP
The gist of the method:
as §1

The target of assay [3] is T3, GABPA (Homo sapiens, UniProt Q06546 1-454).
T3 sequence: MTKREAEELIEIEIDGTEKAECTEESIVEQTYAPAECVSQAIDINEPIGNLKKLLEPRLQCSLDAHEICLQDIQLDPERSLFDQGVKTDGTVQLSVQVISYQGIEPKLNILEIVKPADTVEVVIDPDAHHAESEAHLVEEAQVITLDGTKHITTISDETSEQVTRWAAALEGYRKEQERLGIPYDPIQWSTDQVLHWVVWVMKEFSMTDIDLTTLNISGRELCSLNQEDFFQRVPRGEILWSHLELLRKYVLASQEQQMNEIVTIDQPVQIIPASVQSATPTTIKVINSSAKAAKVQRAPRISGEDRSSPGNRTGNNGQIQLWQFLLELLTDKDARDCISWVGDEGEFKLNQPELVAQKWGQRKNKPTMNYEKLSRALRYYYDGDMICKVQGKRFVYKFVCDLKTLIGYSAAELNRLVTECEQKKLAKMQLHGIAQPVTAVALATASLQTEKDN
The gist of the method: as §1

Assay [4] has as its target T4, ERG (Homo sapiens, UniProt P11308 1-479).
T4 sequence: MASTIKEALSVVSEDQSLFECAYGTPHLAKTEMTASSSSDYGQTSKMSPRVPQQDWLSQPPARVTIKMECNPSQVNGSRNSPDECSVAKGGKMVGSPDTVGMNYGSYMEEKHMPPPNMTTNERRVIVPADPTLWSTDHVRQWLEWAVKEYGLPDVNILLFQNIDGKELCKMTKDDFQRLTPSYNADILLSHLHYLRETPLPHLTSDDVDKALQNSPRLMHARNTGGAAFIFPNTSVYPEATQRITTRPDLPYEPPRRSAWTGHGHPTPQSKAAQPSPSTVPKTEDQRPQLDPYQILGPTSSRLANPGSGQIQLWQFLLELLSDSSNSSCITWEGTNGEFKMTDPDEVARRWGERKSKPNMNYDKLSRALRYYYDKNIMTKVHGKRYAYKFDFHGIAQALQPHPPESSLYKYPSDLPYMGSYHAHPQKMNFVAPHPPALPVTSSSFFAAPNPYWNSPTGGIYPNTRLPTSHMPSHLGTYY
The method, boiled down: as §1

The target of assay [5] is ELF1 (Homo sapiens, UniProt P32519 1-619). The method, boiled down: as §1
The target of assay [6] is T5, EHF (Homo sapiens, UniProt Q9NZC4 1-300).
T5 sequence: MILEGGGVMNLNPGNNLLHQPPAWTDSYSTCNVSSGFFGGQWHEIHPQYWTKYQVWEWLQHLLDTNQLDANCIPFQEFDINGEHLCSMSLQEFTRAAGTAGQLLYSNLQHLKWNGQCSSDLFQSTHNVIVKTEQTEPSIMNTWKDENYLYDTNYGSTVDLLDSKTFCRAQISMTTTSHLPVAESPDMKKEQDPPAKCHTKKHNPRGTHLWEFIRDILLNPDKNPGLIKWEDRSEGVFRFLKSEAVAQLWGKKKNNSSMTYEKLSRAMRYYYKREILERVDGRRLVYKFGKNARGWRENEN
The gist of the method:
as §1

Assay [7] deals with SPI1 (Homo sapiens, UniProt P17947 1-270). The gist of the method: as §1
Assay [8] addresses SPIB (Homo sapiens, UniProt Q01892 1-262). The method, boiled down:
as §1

Assay [9] addresses T6, ELK3 (Homo sapiens, UniProt P41970 1-407).
T6 sequence: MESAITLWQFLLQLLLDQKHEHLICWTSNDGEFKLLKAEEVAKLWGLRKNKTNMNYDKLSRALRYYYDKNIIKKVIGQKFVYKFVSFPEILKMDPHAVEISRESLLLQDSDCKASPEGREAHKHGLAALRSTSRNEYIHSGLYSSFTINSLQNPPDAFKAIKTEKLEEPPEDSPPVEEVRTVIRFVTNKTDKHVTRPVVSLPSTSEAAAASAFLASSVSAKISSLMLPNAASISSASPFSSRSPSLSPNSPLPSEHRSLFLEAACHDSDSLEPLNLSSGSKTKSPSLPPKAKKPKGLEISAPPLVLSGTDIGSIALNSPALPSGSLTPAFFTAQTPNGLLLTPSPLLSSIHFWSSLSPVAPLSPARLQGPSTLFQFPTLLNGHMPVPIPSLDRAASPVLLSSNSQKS
The gist of the method: as §1

Sequence of ELF1 (P32519 whole entry): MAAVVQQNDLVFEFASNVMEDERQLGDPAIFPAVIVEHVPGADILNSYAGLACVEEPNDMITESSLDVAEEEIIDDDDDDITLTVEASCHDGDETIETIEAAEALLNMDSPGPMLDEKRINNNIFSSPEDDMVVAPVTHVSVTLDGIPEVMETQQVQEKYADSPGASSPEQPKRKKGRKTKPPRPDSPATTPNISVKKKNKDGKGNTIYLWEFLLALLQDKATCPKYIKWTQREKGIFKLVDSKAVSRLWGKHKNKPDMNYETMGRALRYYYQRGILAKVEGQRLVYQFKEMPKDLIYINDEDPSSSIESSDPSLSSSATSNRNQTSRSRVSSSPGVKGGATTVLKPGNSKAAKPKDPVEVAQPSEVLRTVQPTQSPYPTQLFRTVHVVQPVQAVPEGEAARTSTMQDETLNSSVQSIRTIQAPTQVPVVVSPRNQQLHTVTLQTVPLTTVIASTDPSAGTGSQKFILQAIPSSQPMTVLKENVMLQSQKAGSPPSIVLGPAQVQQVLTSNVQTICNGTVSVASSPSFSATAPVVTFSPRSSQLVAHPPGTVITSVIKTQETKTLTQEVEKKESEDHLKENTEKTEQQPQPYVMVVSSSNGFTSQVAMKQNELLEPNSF
Sequence of SPIB (Q01892 whole entry): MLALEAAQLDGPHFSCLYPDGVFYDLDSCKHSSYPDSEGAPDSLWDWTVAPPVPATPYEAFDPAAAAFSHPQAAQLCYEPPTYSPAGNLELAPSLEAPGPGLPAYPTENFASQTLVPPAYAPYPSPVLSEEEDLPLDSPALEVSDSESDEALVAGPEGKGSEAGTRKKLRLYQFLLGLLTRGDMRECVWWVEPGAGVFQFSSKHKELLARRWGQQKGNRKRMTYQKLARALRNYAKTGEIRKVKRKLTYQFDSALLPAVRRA

Regarding AAATAC, the binding signal was 1.3 fold enrichment (6-mer frequency, TF over GST control) in assay [1]; 1.27 fold enrichment (6-mer frequency, TF over GST control) in [2]; 1.43 fold enrichment (6-mer frequency, TF over GST control) in assay [3]; 1.43 fold enrichment (6-mer frequency, TF over GST control) in assay [4]; 1.36 fold enrichment (6-mer frequency, TF over GST control) in [5]; 1.39 fold enrichment (6-mer frequency, TF over GST control) in assay [6]. For the same sequence, the binding signal is 1.41 fold enrichment (6-mer frequency, TF over GST control) in assay [7]; 1.36 fold enrichment (6-mer frequency, TF over GST control) in assay [8]; 1.37 fold enrichment (6-mer frequency, TF over GST control) in assay [9].
Consider CCGATT, for which the binding signal in [1] is 1.42 fold enrichment (6-mer frequency, TF over GST control); in assay [2], 1.35 fold enrichment (6-mer frequency, TF over GST control); in assay [3] it was 1.32 fold enrichment (6-mer frequency, TF over GST control); in assay [4] it was 1.34 fold enrichment (6-mer frequency, TF over GST control); in [5] it was 1.36 fold enrichment (6-mer frequency, TF over GST control); in [6] it was 1.4 fold enrichment (6-mer frequency, TF over GST control). Moreover, the binding signal in assay [7] was 1.31 fold enrichment (6-mer frequency, TF over GST control); in assay [8], 1.4 fold enrichment (6-mer frequency, TF over GST control); in assay [9], 1.29 fold enrichment (6-mer frequency, TF over GST control).
As to AAATGT, the binding signal in assay [1] is 1.24 fold enrichment (6-mer frequency, TF over GST control); in assay [2] it was 1.19 fold enrichment (6-mer frequency, TF over GST control); in assay [3], 1.25 fold enrichment (6-mer frequency, TF over GST control); in assay [4], 1.31 fold enrichment (6-mer frequency, TF over GST control); in assay [5], 1.38 fold enrichment (6-mer frequency, TF over GST control); in assay [6], 1.32 fold enrichment (6-mer frequency, TF over GST control). For the same sequence, the binding signal in assay [7] was 1.26 fold enrichment (6-mer frequency, TF over GST control); in [8], 1.42 fold enrichment (6-mer frequency, TF over GST control); in assay [9] it was 1.37 fold enrichment (6-mer frequency, TF over GST control).
With TACCAT, the binding signal is 1.22 fold enrichment (6-mer frequency, TF over GST control) in [1]; 1.09 fold enrichment (6-mer frequency, TF over GST control) in assay [2]; 1.19 fold enrichment (6-mer frequency, TF over GST control) in assay [3]; 1.17 fold enrichment (6-mer frequency, TF over GST control) in assay [4]; 1.23 fold enrichment (6-mer frequency, TF over GST control) in assay [5]; 1.11 fold enrichment (6-mer frequency, TF over GST control) in [6]. The binding signal in [7] was 1.15 fold enrichment (6-mer frequency, TF over GST control); in assay [8] it was 1.21 fold enrichment (6-mer frequency, TF over GST control); in assay [9], 1.21 fold enrichment (6-mer frequency, TF over GST control).
As to ACGCCT, the binding signal is 1.16 fold enrichment (6-mer frequency, TF over GST control) in assay [1]; 1.24 fold enrichment (6-mer frequency, TF over GST control) in [2]; 1.21 fold enrichment (6-mer frequency, TF over GST control) in assay [3]; 1.2 fold enrichment (6-mer frequency, TF over GST control) in assay [4]; 1.29 fold enrichment (6-mer frequency, TF over GST control) in assay [5]; 1.12 fold enrichment (6-mer frequency, TF over GST control) in assay [6]. The binding signal in [7] was 1.14 fold enrichment (6-mer frequency, TF over GST control); in [8], 1.2 fold enrichment (6-mer frequency, TF over GST control); in [9], 1.21 fold enrichment (6-mer frequency, TF over GST control).
Turning to AATACT, the binding signal in assay [1] was 1.16 fold enrichment (6-mer frequency, TF over GST control); in [2] it was 1.19 fold enrichment (6-mer frequency, TF over GST control); in assay [3], 1.23 fold enrichment (6-mer frequency, TF over GST control); in assay [4], 1.22 fold enrichment (6-mer frequency, TF over GST control); in assay [5], 1.29 fold enrichment (6-mer frequency, TF over GST control); in assay [6], 1.24 fold enrichment (6-mer frequency, TF over GST control). For the same sequence, the binding signal is 1.21 fold enrichment (6-mer frequency, TF over GST control) in assay [7]; 1.14 fold enrichment (6-mer frequency, TF over GST control) in assay [8]; 1.23 fold enrichment (6-mer frequency, TF over GST control) in assay [9].
For the sequence ATGTAA, the binding signal in [1] was 1.38 fold enrichment (6-mer frequency, TF over GST control); in [2], 1.29 fold enrichment (6-mer frequency, TF over GST control); in [3] it was 1.13 fold enrichment (6-mer frequency, TF over GST control); in assay [4], 1.29 fold enrichment (6-mer frequency, TF over GST control); in assay [5] it was 1.23 fold enrichment (6-mer frequency, TF over GST control); in assay [6] it was 1.32 fold enrichment (6-mer frequency, TF over GST control). Further, the binding signal is 1.23 fold enrichment (6-mer frequency, TF over GST control) in [7]; 1.33 fold enrichment (6-mer frequency, TF over GST control) in assay [8]; 1.22 fold enrichment (6-mer frequency, TF over GST control) in [9].
As for AAGATG, the binding signal in [1] was 1.17 fold enrichment (6-mer frequency, TF over GST control); in assay [2] it was 1.17 fold enrichment (6-mer frequency, TF over GST control); in [3], 1.11 fold enrichment (6-mer frequency, TF over GST control); in assay [4] it was 1.11 fold enrichment (6-mer frequency, TF over GST control); in assay [5], 1.09 fold enrichment (6-mer frequency, TF over GST control); in assay [6], 1.1 fold enrichment (6-mer frequency, TF over GST control). The binding signal in assay [7] is 1.09 fold enrichment (6-mer frequency, TF over GST control); in assay [8], 1.16 fold enrichment (6-mer frequency, TF over GST control); in [9], 1.19 fold enrichment (6-mer frequency, TF over GST control).
